Assay results published in PubChem BioAssay (EPA / NIEHS).
Activity calls are given as the source filed them. How the source made its calls: active means hit-call score of the fitted dose curve at least 0.9, where 1 is the maximum; inactive means score below 0.9.

How the values were obtained:
[1] = CEETOX_H295R_PROG: CeeTox H295R High-throughput Steroidogenesis Assay for Progesterone (PROG) (AID 2283442); conditions: actives raise or lower the signal;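 on AC50: human H295R adrenal cells primed with 10 µM forskolin before dosing; progesterone secreted into medium by H295R cells measured by HPLC-MS/MS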
In short: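 Adrenal H295R line, forskolin-stimulated (10 uM, 48 h) before dosing. 48 h exposure, 0.1% DMSO vehicle. Secreted progesterone by reverse-phase HPLC with ESI+ MS/MS quantification; DMSO-normalised bidirectional curve fit.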

[2] = read-out: Tumor necrosis factor receptor superfamily member 6 (Homo sapiens) (UniProt P25445); experiment: LTEA_HepaRG_FAS: Life Technologies and Expression Analysis (LTEA) Assay for Fas cell surface death receptor (FAS) using HepaRG (AID 2283447); conditions: mRNA level, 48 h; actives raise or lower the signal
In short: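 Differentiated HepaRG cells in serum-free induction medium were exposed 48 h to 8 half-log concentrations up to 100 uM in 0.5% DMSO, in duplicate. FAS mRNA was measured by qRT-PCR normalised to ACTB, GAPDH and POLR2A; bidirectional fit versus DMSO.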

[3] = read-out: Fatty acid synthase (Homo sapiens) (UniProt P49327); experiment: LTEA_HepaRG_FASN: Life Technologies and Expression Analysis (LTEA) Assay for Fatty Acid Synthase (FASN) using HepaRG (AID 2283448); conditions: mRNA level, 48 h; actives raise or lower the signal
In short: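 Differentiated human HepaRG cells were exposed for 48 h in serum-free induction medium to eight half-log concentrations up to 100 uM in 0.5% DMSO, in duplicate. FASN mRNA was quantified by TaqMan qRT-PCR, normalized to ACTB/GAPDH/POLR2A, and fitted bidirectionally against DMSO.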

[4] = read-out: Cyclin D2 (CCND2), CCND2 (gene 894); experiment: LTEA_HepaRG_CCND2: Life Technologies and Expression Analysis (LTEA) Assay for Cyclin D2 (CCND2) using HepaRG (AID 2283449); conditions: mRNA level, 48 h; actives raise or lower the signal;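 further: CCND2 transcript measured by TaqMan qRT-PCR and normalised to three housekeeping genes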
In short: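 Chemicals in 0.5% DMSO, eight half-log concentrations from 100 uM top, were applied in duplicate for 48 h to human HepaRG cells in serum-free induction medium. CCND2 mRNA by TaqMan qRT-PCR, normalised to ACTB/GAPDH/POLR2A; bidirectional fit versus DMSO.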

[5] = read-out: Cyclin Dependent Kinase Inhibitor 1A (CDKN1A), CDKN1A (gene 1026); experiment: LTEA_HepaRG_CDKN1A: Life Technologies and Expression Analysis (LTEA) Assay for Cyclin Dependent Kinase Inhibitor 1A (CDKN1A) using HepaRG (AID 2283450); conditions: mRNA level, 48 h; actives raise or lower the signal
In short: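 Cryopreserved HepaRG cells were plated and cultured 48 h, then switched to serum-free induction medium. Chemicals (eight half-log concentrations, top 100 uM, 0.5% DMSO) were applied for 48 h. Lysates underwent qRT-PCR for CDKN1A with housekeeping normalization.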

[6] = read-out: Cyclin D1 (CCND1), CCND1 (gene 595); experiment: LTEA_HepaRG_CCND1: Life Technologies and Expression Analysis (LTEA) Assay for Cyclin D1 (CCND1) using HepaRG (AID 2283451); conditions: mRNA level, 48 h; actives raise or lower the signal;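 on AC50: TaqMan qRT-PCR transcript level normalised to ACTB GAPDH and POLR2A housekeeping genes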
In short: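 Human liver HepaRG line; 48 h dosing, 8 conc. ≤100 uM, 0.5% DMSO; TaqMan qRT-PCR mRNA, 3 housekeeping genes; bidirectional curve fit vs DMSO.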

[7] = read-out: catalase (CAT), CAT (gene 847); experiment: LTEA_HepaRG_CAT: Life Technologies and Expression Analysis (LTEA) Assay for catalase (CAT) using HepaRG (AID 2283452); conditions: mRNA level, 48 h; actives raise or lower the signal;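 on AC50: TaqMan qRT-PCR signal normalized to ACTB GAPDH and POLR2A housekeeping genes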
In short: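 HepaRG cells in serum-free induction medium, 0.5% DMSO vehicle, exposed 48 h in duplicate over 8 half-log concentrations from 100 uM. CAT mRNA measured by qRT-PCR, normalized to ACTB, GAPDH, POLR2A; bidirectional fit versus DMSO.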

[8] = read-out: flavin-containing dimethylaniline monooxygenases 3 (FMO3), FMO3 (gene 2328); experiment: LTEA_HepaRG_FMO3: Life Technologies and Expression Analysis (LTEA) Assay for flavin-containing dimethylaniline monooxygenases 3 (FMO3) using HepaRG (AID 2283453); conditions: mRNA level, 48 h; actives raise or lower the signal;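 on AC50: FMO3 transcript by TaqMan qRT-PCR normalized to ACTB GAPDH and POLR2A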
In short: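 HepaRG, 48 h exposure, 8-pt half-log series from 100 uM, 0.5% DMSO vehicle, duplicates; FMO3 transcript by Fluidigm TaqMan qRT-PCR, housekeeping-normalized; gain/loss fit vs DMSO.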

Measured: AC50

Sequence of Fatty acid synthase (Homo sapiens) (P49327 whole entry, looked up): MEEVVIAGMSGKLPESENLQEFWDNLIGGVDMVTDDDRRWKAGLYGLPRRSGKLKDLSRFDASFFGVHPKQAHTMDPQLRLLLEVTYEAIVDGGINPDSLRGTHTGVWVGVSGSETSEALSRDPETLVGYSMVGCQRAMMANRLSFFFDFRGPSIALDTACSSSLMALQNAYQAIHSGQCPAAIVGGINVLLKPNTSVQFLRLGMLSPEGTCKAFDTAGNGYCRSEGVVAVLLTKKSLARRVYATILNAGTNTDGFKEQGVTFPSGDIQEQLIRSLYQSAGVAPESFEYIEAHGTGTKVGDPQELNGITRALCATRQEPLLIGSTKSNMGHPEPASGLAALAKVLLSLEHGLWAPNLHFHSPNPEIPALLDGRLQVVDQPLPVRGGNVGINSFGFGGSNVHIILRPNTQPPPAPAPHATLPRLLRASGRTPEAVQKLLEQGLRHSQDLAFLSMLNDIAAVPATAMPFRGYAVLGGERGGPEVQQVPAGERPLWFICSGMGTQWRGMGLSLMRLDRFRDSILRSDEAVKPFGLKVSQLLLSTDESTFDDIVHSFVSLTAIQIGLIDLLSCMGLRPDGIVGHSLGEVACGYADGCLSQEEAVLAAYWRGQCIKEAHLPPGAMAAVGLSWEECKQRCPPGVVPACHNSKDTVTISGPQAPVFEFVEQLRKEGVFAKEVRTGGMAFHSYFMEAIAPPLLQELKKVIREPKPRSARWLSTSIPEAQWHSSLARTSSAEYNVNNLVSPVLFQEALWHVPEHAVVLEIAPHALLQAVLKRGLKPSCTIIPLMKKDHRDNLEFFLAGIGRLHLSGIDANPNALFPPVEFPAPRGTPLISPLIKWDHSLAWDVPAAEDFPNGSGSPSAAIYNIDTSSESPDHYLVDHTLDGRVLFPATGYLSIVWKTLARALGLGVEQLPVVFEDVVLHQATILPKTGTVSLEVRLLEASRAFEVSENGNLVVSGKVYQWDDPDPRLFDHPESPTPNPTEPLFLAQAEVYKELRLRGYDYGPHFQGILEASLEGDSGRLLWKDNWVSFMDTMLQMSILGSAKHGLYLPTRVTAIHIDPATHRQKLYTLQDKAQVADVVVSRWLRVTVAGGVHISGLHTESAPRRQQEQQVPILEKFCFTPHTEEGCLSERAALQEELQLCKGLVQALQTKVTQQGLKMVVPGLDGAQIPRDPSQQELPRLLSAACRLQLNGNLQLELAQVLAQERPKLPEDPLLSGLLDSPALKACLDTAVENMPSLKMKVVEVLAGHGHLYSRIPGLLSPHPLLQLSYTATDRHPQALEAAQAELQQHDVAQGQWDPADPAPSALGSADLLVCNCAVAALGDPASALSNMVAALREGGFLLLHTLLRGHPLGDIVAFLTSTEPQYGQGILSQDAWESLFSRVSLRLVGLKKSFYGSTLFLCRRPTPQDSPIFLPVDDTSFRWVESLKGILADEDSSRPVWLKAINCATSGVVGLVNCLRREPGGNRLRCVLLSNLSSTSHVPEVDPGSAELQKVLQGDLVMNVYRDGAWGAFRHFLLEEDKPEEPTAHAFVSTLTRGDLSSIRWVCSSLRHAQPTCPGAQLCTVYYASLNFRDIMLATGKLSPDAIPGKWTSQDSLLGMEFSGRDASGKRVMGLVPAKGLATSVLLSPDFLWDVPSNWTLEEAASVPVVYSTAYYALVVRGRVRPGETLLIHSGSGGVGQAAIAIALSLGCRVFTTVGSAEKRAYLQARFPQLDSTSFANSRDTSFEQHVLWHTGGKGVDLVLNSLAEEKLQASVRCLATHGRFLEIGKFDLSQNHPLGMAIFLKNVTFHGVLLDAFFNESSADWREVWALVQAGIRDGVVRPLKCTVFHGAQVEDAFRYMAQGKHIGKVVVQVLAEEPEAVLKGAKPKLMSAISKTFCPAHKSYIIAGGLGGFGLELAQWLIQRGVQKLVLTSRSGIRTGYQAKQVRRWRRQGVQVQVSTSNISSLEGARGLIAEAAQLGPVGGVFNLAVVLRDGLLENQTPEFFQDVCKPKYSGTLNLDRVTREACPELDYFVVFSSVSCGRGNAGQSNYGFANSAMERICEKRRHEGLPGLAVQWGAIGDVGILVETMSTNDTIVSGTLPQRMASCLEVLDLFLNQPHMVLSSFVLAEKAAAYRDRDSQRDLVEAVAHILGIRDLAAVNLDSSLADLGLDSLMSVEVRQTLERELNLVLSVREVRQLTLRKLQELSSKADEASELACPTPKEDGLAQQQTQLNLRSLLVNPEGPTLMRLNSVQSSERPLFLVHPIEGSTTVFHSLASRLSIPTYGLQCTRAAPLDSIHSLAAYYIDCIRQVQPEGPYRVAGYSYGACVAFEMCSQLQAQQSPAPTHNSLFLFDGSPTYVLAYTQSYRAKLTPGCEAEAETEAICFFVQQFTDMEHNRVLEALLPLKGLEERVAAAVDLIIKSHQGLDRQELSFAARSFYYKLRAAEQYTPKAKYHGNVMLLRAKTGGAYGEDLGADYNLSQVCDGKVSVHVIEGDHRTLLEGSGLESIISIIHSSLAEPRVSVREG

C#CC(C)(C)NC(=O)c1cc(Cl)cc(Cl)c1
inactive: [2] | [4] | [5] | [6] | [7] | [8]
active: [1] 10.4 µM | [3] 0.0239 µM

O=C(O)c1cc(Oc2ccc(C(F)(F)F)cc2Cl)ccc1[N+](=O)[O-]
inactive: [1] | [2] | [3] | [4] | [6] | [7] | [8]

CCOP(=S)(OCC)OC(Cl)C(Cl)(Cl)Cl (centres undefined)
inactive: [2] | [3] | [4] | [5] | [6] | [7] | [8]

CCC(=NOC/C=C/Cl)C1=C(O)CC(C2CCOCC2)CC1=O (centres undefined)
inactive: [2] | [3] | [7] | [8]
active: [6] 0.414 µM

CCCCOC(=O)c1ccccc1C(=O)O
inactive: [2] | [3] | [4] | [5] | [6] | [7] | [8]

CC1=NNC(=O)N(/N=C/c2cccnc2)C1
inactive: [2] | [4] | [5] | [6] | [7] | [8]
active: [3] 13.4 µM

CCC(=O)Nc1ccc(Cl)c(Cl)c1
active: [3] 30.8 µM | [6] 50 µM
inactive: [2] | [7] | [8]

Cc1ccn2nc(S(=O)(=O)Nc3c(F)cccc3F)nc2n1
inactive: [2] | [3] | [4] | [5] | [6] | [7] | [8]

S=C1NCCN1
inactive: [2] | [3] | [4] | [5] | [6] | [7] | [8]

CCCCSP(=O)(SCCCC)SCCCC
inactive: [2] | [3] | [4] | [6] | [7] | [8]

CSC1=N[C@@](C)(c2ccccc2)C(=O)N1Nc1ccccc1
active: [2] 77.8 µM | [3] 66.1 µM | [6] 50 µM | [7] 32.7 µM | [8] 30.6 µM
inactive: [4]

COP(=O)(OC)C(O)C(Cl)(Cl)Cl (centres undefined)
inactive: [2] | [3] | [5] | [6] | [7] | [8]

CN1COCN(Cc2cnc(Cl)s2)C1=N[N+](=O)[O-]
inactive: [2] | [3] | [6] | [7] | [8]

COc1cc(OC)nc(Sc2cccc(Cl)c2C(=O)O)n1
inactive: [2] | [3] | [6] | [7] | [8]

CCOP(=S)(OCC)SCCSCC
inactive: [2] | [3] | [4] | [6] | [7] | [8]

O=c1ccc(=O)[nH][nH]1
inactive: [2] | [3] | [4] | [6] | [7] | [8]

C[N+]1(C)CCCCC1
inactive: [2] | [3] | [4] | [6] | [7] | [8]

N#CSCSC#N
inactive: [2] | [4] | [6]
active: [3] 64.6 µM | [7] 74.9 µM | [8] 83.2 µM

O=[N+]([O-])c1cc(C(F)(F)F)c(Cl)c([N+](=O)[O-])c1Nc1ncc(C(F)(F)F)cc1Cl
active: [3] 50 µM | [6] 14.8 µM | [7] 29.2 µM | [8] 27.7 µM
inactive: [2] | [4]

COP(=O)(OC)OC(Br)C(Cl)(Cl)Br (centres undefined)
inactive: [2] | [3] | [4] | [5] | [6] | [7] | [8]

CCc1cnc(C2=NC(C)(C(C)C)C(=O)N2)c(C(=O)O)c1 (centres undefined)
inactive: [2] | [3] | [4] | [5] | [6] | [7] | [8]

CCOP(=O)(SC(C)CC)N1CCSC1=O (centres undefined)
inactive: [2] | [3] | [6] | [7] | [8]

CC(C)=CC1C(C(=O)OCN2C(=O)C3=C(CCCC3)C2=O)C1(C)C (centres undefined)
inactive: [2] | [3] | [5] | [6] | [7] | [8]

Cc1nn(-c2cc(NS(C)(=O)=O)c(Cl)cc2Cl)c(=O)n1C(F)F
inactive: [2] | [3] | [6] | [7] | [8]

Cc1cc(C2CC2)nc(Nc2ccccc2)n1
active: [3] 50 µM
inactive: [2] | [4] | [5] | [6] | [7] | [8]

CCOC(=O)CC(SP(=O)(OC)OC)C(=O)OCC (centres undefined)
inactive: [2] | [3] | [4] | [5] | [6] | [7] | [8]

CCCOc1nn(C(=O)NS(=O)(=O)c2ccccc2C(=O)OC)c(=O)n1C
active: [4] 67.7 µM
inactive: [2] | [3] | [6] | [7] | [8]

C=C(C)[C@H]1Cc2c(ccc3c2O[C@@H]2COc4cc(OC)c(OC)cc4[C@@H]2C3=O)O1
inactive: [4]
active: [2] 13.1 µM | [3] 20.8 µM | [6] 22.8 µM | [7] 1.75 µM | [8] 5.89 µM

CCOP(=O)(OCC)Oc1cc(C)nc(C(C)C)n1
inactive: [2] | [3] | [6] | [7] | [8]

CC[C@H](C)[C@H]1O[C@]2(C=C[C@@H]1C)C[C@@H]1C[C@@H](C/C=C(\C)[C@@H](O[C@H]3C[C@H](OC)[C@@H](O[C@H]4C[C@H](OC)[C@@H](NC)[C@H](C)O4)[C@H](C)O3)[C@@H](C)/C=C/C=C3\CO[C@@H]4[C@H](O)C(C)=C[C@@H](C(=O)O1)[C@]34O)O2
active: [3] 16.4 µM | [6] 87.5 µM | [7] 12.7 µM | [8] 15.5 µM
inactive: [2] | [4]

COP(=O)(OC)SCn1c(=O)oc2cc(Cl)cnc21
inactive: [2] | [3] | [4] | [7] | [8]
active: [6] 78.5 µM

CC(Oc1cccc(Cl)c1)C(=O)O (centres undefined)
inactive: [2] | [3] | [6] | [7] | [8]

Nc1c(Cl)cc([N+](=O)[O-])cc1Cl
inactive: [2] | [4] | [5]
active: [3] 16.9 µM | [6] 50 µM | [7] 41.4 µM | [8] 50 µM

CCc1cccc(CC)c1N(COC)C(=O)CCl
inactive: [2] | [3] | [4] | [6] | [7] | [8]

CC(C)[C@H](C(=O)O[C@H](C#N)c1cccc(Oc2ccccc2)c1)c1ccc(Cl)cc1
inactive: [2] | [3] | [4] | [6] | [7] | [8]

CCCCOC(=O)[C@@H](C)Oc1ccc(Oc2ccc(C#N)cc2F)cc1
inactive: [2] | [3] | [4] | [6] | [7] | [8]

CN(C)[C@@H]1C(=O)C(C(N)=O)=C(O)[C@@]2(O)C(=O)C3=C(O)c4c(O)cccc4[C@@](C)(O)[C@H]3[C@H](O)[C@@H]12
inactive: [2] | [3] | [4] | [6] | [7] | [8]

CC(=NC#N)N(C)Cc1ccc(Cl)nc1
inactive: [2] | [3] | [4] | [6] | [7] | [8]

CC(C)N(C(=O)SCC(Cl)=C(Cl)Cl)C(C)C
inactive: [2] | [3] | [4] | [6] | [7] | [8]
